# Source: PubChem BioAssay (National Center for Advancing Translational Sciences (NCATS))
# WRN helicase inh: inhibitors of human WRN helicase. Potency, µM (highest dose often 114 µM), inactives show at the highest dose activity change, negative = inhibition, usual class: inhibitors. Q14191. hit rate 0.46% among 360,000. WRN helicase unwinding, fluorescent forked duplex, kinetic. AID 651768; also: % is scaled to controls: 0 for no effect and ±100 for the full control effect; nearly all actives have a fitted effect of over 55% in size
#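 Screening of the MLSMR collection measured strand separation of a quenched forked DNA duplex (100 nM) by 20 nM WRN with 2 mM ATP, all final. Compounds were preincubated with enzyme 15 min at room temperature.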
# Pol kappa inh: inhibitors of human DNA polymerase kappa | purified Pol kappa, fluorescent DNA synthesis assay, 10 min | Potency, µM (highest dose often 107 µM), inactives show top-dose activity, negative = inhibition, most hits filed as inhibitors | hit rate 0.53% among 400,000 | AID 588579; also: % is scaled to controls: 0 for no effect and ±100 for the full control effect
#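 Here, compound and 10 nM enzyme are combined for 15 min at room temperature; adding 50 nM substrate (final) starts DNA synthesis, tracked by fluorescence at 0 and 10 min against buffer-only wells.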
# Pol iota inh: DNA polymerase iota (human) inhibition; Q9UNA4; Pol iota fluorescent replication assay, 10 min; Potency, µM (titrated, usually from 115 µM), without a hit: at the highest dose activity, negative = inhibition, hits mostly inhibitors; hit rate 1% among 390,000; AID 588590
#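 Pol iota at 10 nM preincubated 15 min with compounds at room temperature; reaction started with fluorescent substrate, 50 nM final. Fluorescence read kinetically at 0 and 10 min; buffer-only wells as negative control.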
# Pol beta inh: blocks human DNA polymerase beta activity | P06746 | Pol beta primer extension/strand displacement, fluorescence kinetic | Potency, µM (top dose mostly 114 µM), without a hit: at the highest dose activity change, negative = inhibition, most hits filed as inhibitors | hit rate 1.3% among 340,000; also: % is scaled to controls: 0 for no effect and ±100 for the full control effect
#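 Pol beta (10 nM) and compounds were preincubated 15 min at room temperature, then 50 nM substrate (final) started primer extension/strand displacement. Reads were taken at 0 and 10 min; concentration-response data were fitted to a four-parameter Hill equation.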
# POLH inh: blocks human DNA polymerase eta activity; Potency, µM (doses to about 114 µM), without a hit: top-dose activity change, negative = inhibition, usual class: inhibitors; recombinant Pol eta, fluorescent DNA replication assay; hit rate 1.2% among 390,000; also: % is scaled to controls: 0 for no effect and ±100 for the full control effect
#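 Pol eta at 10 nM preincubated with compounds 15 min at room temperature; reaction started with fluorescent substrate (50 nM final) and read kinetically at 0 and 10 min.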
# FEN1 inh: blocks human flap endonuclease 1 | P39748 | Recombinant FEN1 flap cleavage, fluorescence, 15 min | Potency, µM (titrated, usually from 114 µM), inactives show at the top dose activity change, negative = inhibition, most hits filed as inhibitors | hit rate 0.35% among 390,000 | AID 588795; also: % is scaled to controls: 0 for no effect and ±100 for the full control effect; nearly all actives have a fitted effect of over 65% in size
#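 FEN1 at 10 nM preincubated with compounds 15 min at room temperature, then flap DNA substrate added at 50 nM final. Signal read at 0 and 15 min; concentration-response fitted with four-parameter Hill equation.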
# TbPGK inh: validation of Trypanosoma brucei phosphoglycerate kinase inhibitors; AID 686980; TbPGK coupled GAPDH assay, Kinase-Glo luminescence; shares compounds with Pol kappa inh; hit rate 79% among 500; Potency, µM (titrated, usually from 57.5 µM), inactives show top-dose activity change, negative = inhibition, most hits filed as inhibitors; also: % is scaled to controls: 0 for no effect and ±100 for the full control effect; nearly all actives have a fitted effect of over 65% in size
# Pol iota confirm: Inhibitors of human DNA polymerase iota, confirmation; AID 720496; Pol iota primer extension, TAMRA/BHQ fluorescence; Potency, µM, hits mostly inhibitors; shares compounds with Pol kappa inh; hit rate 77% among 1,500
# * hit, by the source's call; u = inconclusive; x = no result given; ! = not confirmed by another sample; [ ] = dose if it differs, or a comment. Most compounds without a hit are left out; they make up all but 2.4% or so of the library. Calls follow the shape of the dose curve; as a rule, active = well fitted curve in the direction sought with a large enough effect; inconclusive = small, poorly fitted or top-dose-only effect, or another doubt; inactive = no such curve, though single readings can be large; an effect the other way counts as inactive or inconclusive. Potency is read from the fitted curve at half-maximal effect.
SMILES,WRN helicase inh,Pol kappa inh,Pol iota inh,Pol beta inh,POLH inh,FEN1 inh,TbPGK inh,others
O=c1c(-c2cccc(F)c2)nc2cncnc2n1Cc1ccccc1,x,-5%[60.1 µM],x,x,x,x,x,
COc1cc(SC)ccc1C(=O)Nc1nc2ccccc2[nH]1,-1%,-3%,-1%,-8%,-18%,4%,3.3µM*,
CCc1ccc(NC(=O)Cn2c(=O)n(-c3cc(OC)c(OC)c(OC)c3)c(=O)c3ccccc32)cc1,x,5%,8%,3%,-11%,5%,x,
Cc1ccc(-c2[nH]c3c(c2-c2c(-n4cccc4)n(C)c(=O)[nH]c2=O)c(=O)[nH]c(=O)n3C)cc1,x,-6%,0%,-1%,u,-3%,x,
O=[N+]([O-])c1ccc2nc(SCc3cn4cc(Cl)ccc4n3)[nH]c2c1,u,-28%,28µM*,5.6µM*,50µM*,-5%,x,Pol iota confirm=u
Nc1ccccc1/C=C/c1ccnc2ccccc12,x,u,u,x,x,-21%,x,
COc1cc(-c2oc3cc(O)cc(O)c3c(=O)c2O[C@@H]2O[C@H](CO)[C@@H](O)[C@H](O)[C@H]2O)ccc1O,x,6%[60.1 µM],x,x,x,x,x,
CCOC(=O)C(=O)Cc1cccnn1,50µM*,u,u,x,2.8µM*,-8%,13µM*,
CCOC(=O)c1cc(-c2ccc(OC)cc2)nn1-c1ccccc1C(=O)O,-16%,-13%,-27%,3.2µM*,-3%,17%,u,
Cc1nc2ccc(C(=O)OC(C)C(=O)c3c(C)[nH]c4ccccc34)cc2nc1C (centres undefined),x,-14%,13%,x,x,1%,x,
COc1ccc(S(=O)(=O)/N=C2/NC(=O)/C(=C\c3cc(OC)c(OC)cc3[N+](=O)[O-])S2)cc1,-30%,-6%,-11%,4%,-20%,6%,x,
O=C(O)c1ccc2c(c1)[C@@H]1C=CC[C@@H]1[C@H](c1ccccn1)N2,35µM*,10µM*,3.5µM*,x,6.3µM*,32µM*,16µM*,
COc1ccc(C=C2SC(=S)N(CCCN3CCOCC3)C2=O)c(OC)c1,1%,x,x,x,-15%,x,x,
c1ccc(-c2noc(-c3ccc4c(c3)OCO4)n2)nc1,-5%,-4%,6%,u,-5%,-2%,5.8µM*,
COc1ccc(/C=N/Nc2nncc3ccccc23)cc1,-13%,-7%,-17%,-4%,5%,-3%,18µM*,
N/C(=N\OC(=O)c1ccc(Cl)cc1)c1ccccn1,0%,-7%,-3%[58.9 µM],31%,-8%,-10%,15µM*,
O=S(c1ccccc1)c1ccc2nnnn2n1 (centres undefined),x,3%[60.1 µM],x,x,x,x,x,
CCOc1nc(C#N)nc(N(c2ccccc2)c2ccccc2)n1,x,-13%,-6%,x,x,2%,x,
Cc1ccc(-c2nc3n(n2)Cc2ccccc2-3)cc1,u,-8%,u,u,-6%,-6%,x,
CCC(=O)CC,x,-5%[60.1 µM],x,x,x,x,x,
Cc1noc(C)c1C(=O)N1CCC2(CCCN(Cc3nccs3)C2)CC1,x,-3%[60.1 µM],x,x,x,x,x,
COc1ccc(NC(=O)CSc2oc(-c3ccc(F)cc3)nc2S(=O)(=O)c2ccc(C)cc2)c(OC)c1,x,-4%,u,u,u,-6%,x,
Cc1ccc(-c2cc(C(=O)N/N=C/c3c(C)nn(C)c3C)c3ccccc3n2)cc1C,-24%[57.1 µM],3%,22µM*,u,u,-13%,x,Pol iota confirm=u
O=C(CSCCO)Nc1cccc(C(F)(F)F)c1,7%,-2%,-12%[58.9 µM],-23%,-18%,-6%,x,
CC(C)c1ccc(Nc2ncnc3c2c(-c2ccccc2)cn3-c2ccccc2)cc1,x,0%[60.1 µM],8%,-9%,-25%,14%,x,
SMILES,WRN helicase inh,Pol kappa inh,Pol iota inh,Pol beta inh,POLH inh,FEN1 inh,TbPGK inh,others
COc1ccc2[nH]cc(CCNc3nc(-c4c(C)noc4C)nc4ccccc34)c2c1,x,-7%[60.1 µM],x,x,x,x,x,
O=c1c2ccccc2cnn1-c1nc2ccccc2[nH]1,-2%,2%[60.1 µM],25%,20%,-8%,-16%,5.8µM*,
CC(C)(C)c1ccc(C(=O)Nc2sc3c(c2C#N)CCC(C(C)(C)C)C3)cc1 (centres undefined),x,0%,2%,-1%,-18%,13%,x,
COc1ccc(/C=C/c2nc3ccccc3n2C)cc1,-3%,-14%,139%,0%,-1%,-15%,4.1µM*,
O=c1nc2cccc3c2=c(/c1=C(\O)c1ccccc1)c1ccccc1c3=O,-12%[11.6 µM],7%[60.1 µM],45%,10µM*,50µM*,u,x,Pol iota confirm=u
O=C1N=c2ccccc2=C1c1sc(=S)n(NC(=O)c2cccc(O)c2)c1O,-6%,-14%,u,13%,u,-1%,x,
Nc1[nH]c(=S)[nH]c(=O)c1N,x,2%,0%,x,x,8%,x,
O=C(CNc1ccc2ccccc2c1)N/N=C/C=C/c1cccc([N+](=O)[O-])c1,-11%[11.6 µM],-10%,u,u,16µM*,-15%,x,Pol iota confirm=75*
O=C1NC(=O)/C(=C/c2cccc3ccccc23)S1,-10%,-14%,u,16%,-4%,-2%,x,
O=[N+]([O-])c1ccc(/C=N/Nc2nc(N3CCCCC3)nc(N3CCCCC3)n2)cc1,-1%,-2%,6%,4%,-2%,16%,x,
CCCOc1ccc(/C=C2/C(=O)ON=C2C)cc1OCC,-7%,-2%,50%,2%,-18%,-4%,x,
COc1ccc(N=C2SC(C(N)=O)CC(=O)N2Cc2ccc3c(c2)OCO3)cc1 (centres undefined),-11%[57.1 µM],89µM*,40µM*,u,28µM*,2%,-21%,
O=C(N/N=C/C=C\c1ccccc1[N+](=O)[O-])c1cc(-c2ccc3ccccc3c2)n[nH]1,-35%,-30%,u,18µM*,u,-16%,x,Pol iota confirm=38*
O=c1c2c(nc3c(-c4cccc(Br)c4)c[nH]n13)CCCC2,-11%,-18%,7%,2%,1%,-2%,x,
O=C(NNC(=O)c1cc2cc3ccccc3nc2s1)c1cccc(Cl)c1,u,79µM*,u,1.4µM*,u,-16%,x,Pol iota confirm=u
O=C(O)C1Nc2c(O)cccc2C2C=CCC12 (centres undefined),11µM*,10µM*,u,1.6µM*,1.3µM*,40µM*,3.3µM*,
O=S(=O)(/N=C(/Sc1ccccc1)c1ccccc1)c1ccc(Cl)cc1,x,-19%,u,x,x,-10%,x,
c1ccc(-c2cn3c(n2)-c2ccccc2C3)cc1,4%,5%,15%,-1%,u,0%,15µM*,
